The source of these data is PubChem BioAssay (NCATS).

Experiment [1] deals with Thyrotropin receptor (Homo sapiens) (UniProt P16473). The experiment can be described thus: qHTS Assay for Antagonists of the Thyroid Stimulating Hormone Receptor (AID 488980). Also: series mostly up to about 58 µM; 0% is about no effect. The gist of the method:
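HEK293 cells transfected with human TSHR, suspended in HEPES-buffered HBSS with 70 uM RO 20-1724, were treated with compounds plus TSH at EC80 (4 nM final). cAMP was measured by competitive HTRF (cryptate anti-cAMP antibody, cAMP-d2 acceptor).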

Experiment [2] concerns the target D(1A) dopamine receptor (Homo sapiens) (UniProt P21728). The experiment can be described thus: HTS Assay for Allosteric Agonists of the Human D1 Dopamine Receptor: Primary Screen for Agonists (AID 488981). Also: potency is read from the fitted curve at half-maximal effect. As to activation: 0% is about no effect. The gist of the method: (§1)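 Calcium flux in an inducible, force-coupled HEK293 Trex D1 line (overnight at 30 C): agonist mode is the 180 s kinetic read after compound; potentiator mode is the following 180 s read after dopamine at EC20.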

The target is the same in experiment [3]. The experiment can be described thus: HTS Assay for Allosteric Agonists of the Human D1 Dopamine Receptor: Primary Screen for Potentiators (AID 488982). Also: potency is read from the fitted curve at half-maximal effect. The gist of the method:
as §1

Experiment [4] has the same target. The experiment can be described thus: HTS Assay for Allosteric Agonists of the Human D1 Dopamine Receptor: Primary Screen for Antagonists (AID 488983).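 Also: calcium flux response to an EC80 dopamine challenge measured with no-wash dye; % is scaled to controls: 0 for no effect and ±100 for the full control effect; nearly all actives have a fitted effect of over 65% in size.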 Put shortly:
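Tetracycline-induced HEK293 T-REx cells expressing force-coupled D1 were plated overnight at 30 C, dye-loaded for calcium, and read kinetically. Compounds were pinned in, then an EC80 dopamine challenge followed after 180 s to reveal antagonism.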

The nature of experiment [5]: Validation screen for small molecules that induce genotoxicity in human embryonic kidney (HEK293T) cells expressing luciferase-tagged ELG1 (AID 493106). Also: 0% is about no effect. Put shortly:
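HEK293T cells expressing luciferase-tagged ELG1 were exposed to compound or DMSO vehicle for 16 hr at 37 °C, 5% CO2. Genotoxic stress raises ELG1 levels, so increased luciferase signal after ONE-Glo addition and 30 min at room temperature marks hits.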

Experiment [6] concerns the target ATPase family AAA domain-containing protein 5 (Homo sapiens) (UniProt Q96QE3). The experiment can be described thus: Validation screen for small molecules that inhibit ELG1-dependent DNA repair in human embryonic kidney (HEK293T) cells expressing luciferase-tagged ELG1 (AID 493107).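 Also: cells co-treated with the DNA-damaging agent 5-fluorouridine alongside compound; series mostly up to about 46 µM; % is scaled to controls: 0 for no effect and ±100 for the full control effect; inhibitors lower the ELG1-luciferase luminescence signal; nearly all actives have a fitted effect of over 70% in size.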 The gist of the method:
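HEK293T cells expressing luciferase-tagged ELG1 were co-treated with 5-fluorouridine and compound or DMSO for 16 hr at 37 °C, 5% CO2. Luciferase activity was then read with ONE-Glo after 30 min at room temperature; suppressed signal indicates blocked ELG1 function.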

For experiment [7], the target named is Thyrotropin-releasing hormone receptor (Homo sapiens) (UniProt P34981). The experiment can be described thus: qHTS for Small Molecule Agonists and Allosteric Enhancers of Human TRH Receptor: Validation Screen for Agonists (AID 493127;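 active = calcium activation more than 3 SD above the typical response in the agonist read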;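 also: intracellular calcium rise by fluo-8 fluorescence before TRH EC20 addition; 0% is about no effect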). As to conditions: TRH receptor agonist cell assay; at 2 µM; stronger effect = higher value. The gist of the method:
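TRHR-expressing cells were plated overnight in serum-containing medium, then loaded with fluo-8 calcium dye at room temperature for 30 min–1.5 h. After a 10 s baseline, compound was pin-transferred and calcium fluorescence (ex 480/em 530) read kinetically for agonist response.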
(In qHTS, concentration-response curves come from the screen itself.)

Experiment [8] can be described thus: Nrf2 qHTS screen for inhibitors: Validation (AID 493153; active = well fitted inhibition curve with a large enough effect in the main read-out, with a control signal flat, not every such curve was filed as active). Particulars: Potency: luciferase luminescence; viability change: measured here: cytotoxicity max response. Put shortly: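 A549 cells carrying an ARE-driven firefly luciferase reporter, in 5% FBS OPTI-MEM, were treated with compounds in concentration-response for 18-24 h at 37°C. Viability was read by CellTiter-Fluor fluorescence, then Nrf2 activity by luciferase luminescence.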

The structures appear in SMILES notation. Records with an inconclusive call do not appear. Active and inactive are the calls of the source. Unless noted, calls follow the shape of the dose curve; as a rule, active = well fitted curve in the direction sought with a large enough effect; inconclusive = small, poorly fitted or top-dose-only effect, or another doubt; inactive = no such curve, though single readings can be large; an effect the other way counts as inactive or inconclusive. Residues, ends and D or L forms follow the SMILES beside them. *: point of attachment. Cbz = O=C(OCc1ccccc1)*

Thyrotropin-releasing hormone receptor (Homo sapiens), sequence (P34981 whole entry, looked up): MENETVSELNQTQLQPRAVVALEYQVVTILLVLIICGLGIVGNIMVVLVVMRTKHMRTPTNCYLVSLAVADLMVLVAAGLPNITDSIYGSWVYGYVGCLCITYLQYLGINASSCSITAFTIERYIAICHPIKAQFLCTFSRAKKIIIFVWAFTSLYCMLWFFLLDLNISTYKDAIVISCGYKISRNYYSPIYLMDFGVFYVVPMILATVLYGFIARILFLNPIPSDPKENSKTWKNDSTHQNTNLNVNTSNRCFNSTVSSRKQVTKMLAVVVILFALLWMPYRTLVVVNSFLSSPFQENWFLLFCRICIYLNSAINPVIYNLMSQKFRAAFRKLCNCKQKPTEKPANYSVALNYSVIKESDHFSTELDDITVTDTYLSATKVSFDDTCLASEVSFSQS
D(1A) dopamine receptor (Homo sapiens), sequence (P21728 whole entry, looked up): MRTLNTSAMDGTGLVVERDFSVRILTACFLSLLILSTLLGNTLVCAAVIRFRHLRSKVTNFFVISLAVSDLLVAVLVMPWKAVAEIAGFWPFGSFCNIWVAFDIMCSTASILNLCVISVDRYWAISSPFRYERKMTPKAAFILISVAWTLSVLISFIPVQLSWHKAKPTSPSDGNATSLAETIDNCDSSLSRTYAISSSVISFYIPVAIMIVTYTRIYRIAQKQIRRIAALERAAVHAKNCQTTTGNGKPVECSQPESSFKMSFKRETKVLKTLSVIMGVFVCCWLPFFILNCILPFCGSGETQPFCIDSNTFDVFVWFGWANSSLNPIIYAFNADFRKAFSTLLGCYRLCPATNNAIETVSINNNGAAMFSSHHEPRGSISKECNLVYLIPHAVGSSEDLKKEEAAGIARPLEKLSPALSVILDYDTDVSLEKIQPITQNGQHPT
ATPase family AAA domain-containing protein 5 (Homo sapiens), sequence (Q96QE3 whole entry, looked up, the tested form may be a part): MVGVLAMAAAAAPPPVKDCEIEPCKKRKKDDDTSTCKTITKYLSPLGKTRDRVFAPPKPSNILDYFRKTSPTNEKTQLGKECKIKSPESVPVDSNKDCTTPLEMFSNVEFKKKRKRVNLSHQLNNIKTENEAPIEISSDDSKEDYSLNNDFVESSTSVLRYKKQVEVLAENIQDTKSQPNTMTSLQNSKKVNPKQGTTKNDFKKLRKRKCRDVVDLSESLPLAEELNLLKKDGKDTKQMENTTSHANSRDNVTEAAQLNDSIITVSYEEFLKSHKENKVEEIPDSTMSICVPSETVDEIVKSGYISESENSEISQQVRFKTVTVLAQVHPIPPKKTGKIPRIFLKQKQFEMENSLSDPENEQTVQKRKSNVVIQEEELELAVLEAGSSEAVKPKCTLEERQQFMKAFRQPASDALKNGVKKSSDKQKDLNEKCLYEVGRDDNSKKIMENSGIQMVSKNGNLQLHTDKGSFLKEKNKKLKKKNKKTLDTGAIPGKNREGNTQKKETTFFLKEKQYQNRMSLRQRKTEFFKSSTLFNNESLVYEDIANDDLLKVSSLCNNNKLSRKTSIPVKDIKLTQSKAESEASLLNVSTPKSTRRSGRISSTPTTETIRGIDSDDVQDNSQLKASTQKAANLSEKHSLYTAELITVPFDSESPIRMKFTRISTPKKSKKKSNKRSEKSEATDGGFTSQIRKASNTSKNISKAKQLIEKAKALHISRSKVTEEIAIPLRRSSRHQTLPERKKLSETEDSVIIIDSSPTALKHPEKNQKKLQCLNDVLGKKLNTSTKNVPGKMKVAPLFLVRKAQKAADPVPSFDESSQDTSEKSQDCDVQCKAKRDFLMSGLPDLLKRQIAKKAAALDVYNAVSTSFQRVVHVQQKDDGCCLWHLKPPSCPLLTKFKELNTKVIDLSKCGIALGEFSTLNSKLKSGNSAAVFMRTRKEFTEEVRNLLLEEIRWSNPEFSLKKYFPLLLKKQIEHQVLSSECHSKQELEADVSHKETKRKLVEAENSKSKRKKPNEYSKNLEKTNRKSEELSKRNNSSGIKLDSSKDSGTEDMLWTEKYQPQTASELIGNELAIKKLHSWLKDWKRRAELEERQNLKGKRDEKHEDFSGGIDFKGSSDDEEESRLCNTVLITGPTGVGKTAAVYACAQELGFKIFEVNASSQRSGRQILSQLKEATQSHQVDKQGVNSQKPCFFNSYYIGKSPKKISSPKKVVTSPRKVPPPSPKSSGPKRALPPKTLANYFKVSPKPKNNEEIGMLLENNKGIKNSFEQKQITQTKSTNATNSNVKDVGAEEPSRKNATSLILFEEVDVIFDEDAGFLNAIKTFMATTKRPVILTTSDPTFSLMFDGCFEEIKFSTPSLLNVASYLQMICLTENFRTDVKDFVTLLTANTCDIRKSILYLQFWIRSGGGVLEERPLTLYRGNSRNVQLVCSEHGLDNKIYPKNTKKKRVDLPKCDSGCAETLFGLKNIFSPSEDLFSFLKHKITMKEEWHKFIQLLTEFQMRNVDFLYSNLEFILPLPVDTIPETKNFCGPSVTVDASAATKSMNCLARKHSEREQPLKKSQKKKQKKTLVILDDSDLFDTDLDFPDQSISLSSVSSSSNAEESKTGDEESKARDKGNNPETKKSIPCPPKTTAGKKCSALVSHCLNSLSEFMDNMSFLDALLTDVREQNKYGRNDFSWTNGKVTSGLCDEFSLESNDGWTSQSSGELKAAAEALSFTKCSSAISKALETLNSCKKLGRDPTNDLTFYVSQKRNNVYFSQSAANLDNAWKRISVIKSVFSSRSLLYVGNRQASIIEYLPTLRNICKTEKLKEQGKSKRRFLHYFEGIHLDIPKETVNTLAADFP
Thyrotropin receptor (Homo sapiens), sequence (P16473 whole entry, looked up): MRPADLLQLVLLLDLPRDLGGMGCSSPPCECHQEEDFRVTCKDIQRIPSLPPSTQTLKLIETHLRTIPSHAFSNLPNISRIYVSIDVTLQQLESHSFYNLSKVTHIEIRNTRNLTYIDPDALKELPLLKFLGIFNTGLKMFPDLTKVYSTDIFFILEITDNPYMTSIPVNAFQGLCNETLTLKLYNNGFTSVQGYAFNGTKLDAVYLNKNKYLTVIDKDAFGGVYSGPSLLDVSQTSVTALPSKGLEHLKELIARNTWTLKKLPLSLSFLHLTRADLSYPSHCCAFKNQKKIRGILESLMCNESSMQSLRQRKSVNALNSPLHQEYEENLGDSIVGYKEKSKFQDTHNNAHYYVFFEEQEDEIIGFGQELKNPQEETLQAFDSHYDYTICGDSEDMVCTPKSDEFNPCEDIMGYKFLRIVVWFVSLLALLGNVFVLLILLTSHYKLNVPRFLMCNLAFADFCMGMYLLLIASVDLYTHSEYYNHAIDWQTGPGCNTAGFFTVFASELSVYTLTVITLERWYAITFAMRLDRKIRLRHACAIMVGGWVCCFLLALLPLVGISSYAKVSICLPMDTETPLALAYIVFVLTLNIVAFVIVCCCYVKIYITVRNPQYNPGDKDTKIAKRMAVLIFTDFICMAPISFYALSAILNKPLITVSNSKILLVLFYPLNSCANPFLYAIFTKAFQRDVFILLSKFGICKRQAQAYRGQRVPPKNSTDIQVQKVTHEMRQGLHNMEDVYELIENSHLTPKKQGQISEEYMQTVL

On to `CC(C)C[C@H](NC(=O)[C@H](O)[C@H](N)Cc1ccccc1)C(=O)O`, for which the outcome in experiment [1] was inactive. In addition, the Potency entry in experiment [2], in experiment [3], in experiment [4], in experiment [5], in experiment [6] and in experiment [8] was “inactive” in each case. The activation in experiment [7] was -0.0625% (inactive). The viability change in experiment [8] was found to be 5.98%.

Consider `O=C(OCCN1CCOCC1)C1(c2ccccc2)CCCCC1`, for which the call in experiment [1] was inactive. Moreover, the Potency entry in experiment [2], in experiment [3], in experiment [4], in experiment [5], in experiment [6] and in experiment [8] was “inactive” in each case. Besides, the activation in experiment [7] is -4.62% (inactive). Moreover, the viability change in experiment [8] is -0.582%.

Turning to `NC(=O)CC[C@H](N)C(=O)O`, in experiment [1], the compound was classed as inactive. For the same compound, the Potency result in experiment [2], in experiment [3], in experiment [4], in experiment [5], in experiment [6] and in experiment [8] was “inactive” each time. In experiment [7], the activation was -0.625% (inactive). Further, the viability change in experiment [8] is 2.88%.

Regarding `CC(C)[C@H](NC(=O)OCc1ccccc1)C(=O)N[C@H](C=O)Cc1ccccc1` (Cbz-Val-Phe-aldehyde), the result in experiment [1] was inactive. The Potency entry in experiment [2], in experiment [4], in experiment [5], in experiment [6] and in experiment [8] was “inactive” throughout. The Potency in experiment [3] is 2.06 µM (active). Also, in experiment [7], the activation was 0.25% (inactive). In experiment [8], the viability change stood at 13.7%.

For the compound `O=C(O)C1CCNCC1`, in experiment [1], the outcome was inactive. The Potency result in experiment [2], in experiment [3], in experiment [4], in experiment [5], in experiment [6] and in experiment [8] was “inactive” in each case. In addition, in experiment [7], the activation was -0.188% (inactive). The viability change in experiment [8] was -14.4%.

`NCC(O)C1CCCCCCC1` (stereo not drawn): the outcome in experiment [1] was inactive. Besides, the Potency result in experiment [2], in experiment [3], in experiment [4], in experiment [5], in experiment [6] and in experiment [8] was “inactive” in each case. In addition, the activation in experiment [7] was 1% (inactive). Also, in experiment [8], the viability change turned out to be 3.56%.

As for `OCC1NCC(O)C(O)C1O` (stereo not drawn), in experiment [1], the outcome was inactive. In addition, the Potency result in experiment [2], in experiment [3], in experiment [4], in experiment [5], in experiment [6] and in experiment [8] was “inactive” each time. In addition, the activation in experiment [7] is 0.938% (inactive). Moreover, the viability change in experiment [8] is -2.29%.

For `COC1(C2=NCCN2)COc2ccccc2O1` (stereo not drawn), the result in experiment [1] was inactive. In addition, the Potency result in experiment [2], in experiment [3], in experiment [4], in experiment [5], in experiment [6] and in experiment [8] was “inactive” each time. Besides, the activation in experiment [7] is 1.62% (inactive). Further, the viability change in experiment [8] was -0.853%.

As for `O=C(O)Cc1ccc(O)c(O)c1`, the compound was classed as inactive in experiment [1]. For the same compound, the Potency result in experiment [2], in experiment [3], in experiment [4], in experiment [5], in experiment [6] and in experiment [8] was “inactive” each time. For the same compound, the activation in experiment [7] is 0.938% (inactive). Besides, in experiment [8], the viability change is 9.81%.

Consider `COc1cc(/C=C(\C#N)C(=O)c2ccc(O)c(O)c2)cc(I)c1O`, for which the compound was classed as inactive in experiment [1]. The values for the Potency in experiment [2] and in experiment [3] were 14.1 µM (active) and 3.66 µM (active), respectively. The Potency entry in experiment [4], in experiment [5], in experiment [6] and in experiment [8] was “inactive” each time. Further, the activation in experiment [7] was 53.1% (active). The viability change in experiment [8] is -22%.

For the compound `CSC(N)=NCCC[C@H](N)C(=O)O`, the outcome in experiment [1] was inactive. Further, the Potency result in experiment [2], in experiment [3], in experiment [4], in experiment [5], in experiment [6] and in experiment [8] was “inactive” each time. Besides, the activation in experiment [7] was 0.75% (inactive). The viability change in experiment [8] was -16.2%.

Take `N[C@@H](Cc1ccc(O)c(I)c1)C(=O)O`: the compound was classed as inactive in experiment [1]. Moreover, the Potency result in experiment [2], in experiment [3], in experiment [4], in experiment [5], in experiment [6] and in experiment [8] was “inactive” throughout. Also, in experiment [7], the activation is 1.19% (inactive). The viability change in experiment [8] is -2.22%.

In the case of `O=C(O)C1=CCCN(CCON=C(c2ccccc2)c2ccccc2)C1`, the compound was classed as inactive in experiment [1]. The Potency entry in experiment [2], in experiment [3], in experiment [4], in experiment [5], in experiment [6] and in experiment [8] was “inactive” in each case. The activation in experiment [7] is -3% (inactive). In addition, the viability change in experiment [8] amounted to 4.51%.

For `O=c1[nH]ccc2c(O)cccc12`, in experiment [1], the result was inactive. In addition, the Potency entry in experiment [2], in experiment [3], in experiment [4], in experiment [5], in experiment [6] and in experiment [8] was “inactive” throughout. Further, the activation in experiment [7] was 1.12% (inactive). In addition, the viability change in experiment [8] was -2.46%.

For `c1ccc2nc(C3=NCCN3)ccc2c1`, the compound was classed as inactive in experiment [1]. Also, the Potency result in experiment [2], in experiment [3], in experiment [4], in experiment [5], in experiment [6] and in experiment [8] was “inactive” in each case. For the same compound, the activation in experiment [7] was 0.0625% (inactive). Further, the viability change in experiment [8] amounted to 1.31%.

As for `Nc1ncnc2c1ncn2C1CCCO1` (stereo not drawn), in experiment [1], the result was inactive. For the same compound, the Potency entry in experiment [2], in experiment [3], in experiment [4], in experiment [5], in experiment [6] and in experiment [8] was “inactive” each time. Besides, in experiment [7], the activation is -0.25% (inactive). Besides, the viability change in experiment [8] worked out at 12.1%.

Regarding `Nc1ccc(-c2nc3ccc(-c4nc5ccc(N)cc5[nH]4)cc3[nH]2)cc1`, the compound was classed as inactive in experiment [1]. The Potency result in experiment [2], in experiment [3], in experiment [4], in experiment [5], in experiment [6] and in experiment [8] was “inactive” throughout. Besides, the activation in experiment [7] is 1% (inactive). For the same compound, the viability change in experiment [8] was -10.2%.

In the case of `NCCNS(=O)(=O)c1cccc2c(Cl)cccc12`, in experiment [1], the compound was classed as inactive. The Potency result in experiment [2], in experiment [3], in experiment [4], in experiment [5], in experiment [6] and in experiment [8] was “inactive” in each case. In addition, the activation in experiment [7] is 2.62% (inactive). Besides, the viability change in experiment [8] was -10.5%.

As for `N#Cc1cc2nc(O)c(O)nc2cc1[N+](=O)[O-]`, the compound was called inactive in experiment [1]. In addition, the Potency entry in experiment [2], in experiment [3], in experiment [4], in experiment [5], in experiment [6] and in experiment [8] was “inactive” in each case. The activation in experiment [7] was -2.94% (inactive). In experiment [8], the viability change was -8.54%.

Consider `Cc1cccc(C)c1OCC(N)C(C)C` (stereo not drawn), for which the compound was called inactive in experiment [1]. The Potency entry in experiment [2], in experiment [3], in experiment [4], in experiment [5], in experiment [6] and in experiment [8] was “inactive” each time. The activation in experiment [7] was 1.56% (inactive). For the same compound, in experiment [8], the viability change came to 4.6%.

With `O=C(O)c1ccccc1Nc1ccccc1`, the outcome in experiment [1] was inactive. Besides, the Potency result in experiment [2], in experiment [3], in experiment [4], in experiment [5], in experiment [6] and in experiment [8] was “inactive” throughout. Besides, the activation in experiment [7] is -4.31% (inactive). Further, the viability change in experiment [8] is 10.9%.

On to `CC(=O)[C@H]1CCC2C3CC=C4C[C@@H](OS(=O)(=O)O)CC[C@]4(C)C3CC[C@@]21C` (stereo partly drawn), for which the outcome in experiment [1] was inactive. The Potency entry in experiment [2], in experiment [3], in experiment [4], in experiment [5], in experiment [6] and in experiment [8] was “inactive” throughout. The activation in experiment [7] was -0.125% (inactive). In experiment [8], the viability change worked out at 2.24%.
